This is a sample that favours compounds with a hit; in the whole collection about 2.8% have one here.
PAFAH1B2 inh – PAFAH1B2 enzyme inhibitors, primary screen, biochemical, fluorescence polarization, human; Platelet-activating factor acetylhydrolase IB subunit alpha2 (Homo sapiens), P68402; recombinant PAFAH1B2, FP-rhodamine activity probe; inhibition, % at 3.39 µM; 340,000 compounds, 1.2% hits; AID 492953, 2010;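 active = inhibition above the mean of all tested compounds plus 3 SD, cut at about 24% in these data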;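 also: 0% = enzyme with DMSO and 100% = wells lacking PAFAH1B2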
PME-1 inh – PME-1 inhibitors via competitive probe labeling, primary screen, biochemical, fluorescence polarization, FP-Rh probe, HTS; inhibition, % at 5.9 µM; Protein phosphatase methylesterase 1 (Homo sapiens), Q9Y570; AID 2130, 2009; recombinant PME-1; 320,000 compounds, 0.53% hits;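 active = inhibition above the campaign mean of all compounds plus 3 SD, cut at about 26% in these data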;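 also: competitive labeling of PME-1 active site by serine hydrolase directed probe; 0% = PME-1 with DMSO and 100% = wells lacking PME-1 enzyme; inhibitors block probe labeling so polarization falls and inhibition rises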
pPAFAH inh – pPAFAH enzyme inhibitors, primary screen, biochemical, fluorescence polarization, human. recombinant pPAFAH, FP-rhodamine probe fluorescence polarization. Platelet-activating factor acetylhydrolase (Homo sapiens), Q13093. inhibition, % at 3.39 µM. 330,000 compounds, 1.5% hits;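 active = inhibition above the mean inhibition across the screen plus 3 SD, cut at about 25% in these data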;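 also: inhibitors block binding of the rhodamine activity-based probe so polarization drops; 0% = enzyme with DMSO and 100% = wells lacking pPAFAH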
Target sequence (Q13093 whole entry, looked up): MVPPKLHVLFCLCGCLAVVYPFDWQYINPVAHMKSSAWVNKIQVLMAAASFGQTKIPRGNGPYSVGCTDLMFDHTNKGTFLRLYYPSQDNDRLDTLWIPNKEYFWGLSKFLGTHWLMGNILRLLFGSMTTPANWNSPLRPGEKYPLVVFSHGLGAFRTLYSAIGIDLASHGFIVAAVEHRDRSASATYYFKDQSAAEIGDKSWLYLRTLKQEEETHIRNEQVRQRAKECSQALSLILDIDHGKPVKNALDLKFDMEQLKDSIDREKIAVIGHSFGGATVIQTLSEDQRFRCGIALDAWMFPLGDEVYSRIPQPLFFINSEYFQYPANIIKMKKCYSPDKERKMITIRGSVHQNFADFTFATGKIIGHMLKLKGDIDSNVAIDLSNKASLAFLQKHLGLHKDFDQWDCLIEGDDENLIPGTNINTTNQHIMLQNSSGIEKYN
PAFAH1B3 inh – PAFAH1B3 enzyme inhibitors, primary screen, biochemical, fluorescence polarization, human; inhibition, % at 3.39 µM; 340,000 compounds, 0.28% hits; recombinant PAFAH1B3, FP-rhodamine probe;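 active = inhibition above the screen-wide average of all tested compounds plus 3 SD, cut at about 25% in these data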;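 also: 0% = enzyme with DMSO only and 100% = wells lacking PAFAH1B3 protein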
PAFAH2 FP inh – PAFAH2 enzyme inhibitors, primary screen, biochemical, fluorescence polarization, human. recombinant PAFAH2, FP-rhodamine activity probe. inhibition, % at 3.39 µM. 340,000 compounds, 0.99% hits;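 active = inhibition above the mean over all tested compounds plus 3 SD, cut at about 30% in these data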;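 also: inhibitors block probe labeling of enzyme so polarization drops; 0% = enzyme with DMSO and 100% = wells lacking PAFAH2 protein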
Fam108B counter – mouse Fam108B serine hydrolase inhibitors, primary screen, counter-screen for RBBP9 inhibitor project, biochemical, fluorescence polarization; recombinant Fam108B, FP-Rh probe fluorescence polarization; 300,000 compounds, 0.33% hits; inhibition, % at 9.51 µM;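 active = inhibition above the screen mean inhibition plus 3 SD, computed separately per campaign, cut at about 18% in these data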;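 also: inhibitors lower polarization as less probe binds the enzyme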
pPAFAH FP conf – pPAFAH (PLA2G7) enzyme inhibitors, confirmation, biochemical, fluorescence polarization, human; shares compounds with pPAFAH inh; recombinant pPAFAH, FP-Rh probe fluorescence polarization; inhibition, % at 3.39 µM; 2,300 compounds, 72% hits; AID 463230, 2010;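 active = mean inhibition of the triplicate above the hit cutoff set for the earlier primary screen, cut at about 25% in these data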;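 also: 0% = enzyme with DMSO and 100% = wells lacking pPAFAH enzyme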
Active calls of the source: *; · = no result shown.

SMILES	PAFAH1B2 inh	PME-1 inh	pPAFAH inh	PAFAH1B3 inh	PAFAH2 FP inh	Fam108B counter	pPAFAH FP conf
COc1ccc(Cl)cc1/C=C/c1ccc2cccc(O)c2n1	-1.1	2.1	2.1	2.9	-7.1	-3.4	·
CCN(CC)C(=O)[C@H]1C[C@H](CC(=O)NC/C=C(\C)CCC=C(C)C)C(=O)N2CCc3c([nH]c4cc(CCC(=O)N(C)C)ccc34)[C@]12C	2.0	·	63.1*	6.0	-3.5	·	49.6*
CCOC(=O)C1CCN(Cc2ccc(OCc3ccccc3)c(OC)c2)CC1	1.1	-2.3	71.6*	9.1	0.8	3.1	-0.7
O=C(CN1C(=O)NC2(CCCCCC2)C1=O)NCc1ccc(Cl)cc1	5.7	·	2.4	7.6	0.9	·	·
C#Cc1ccc([C@@H]2C=C(C(=O)NCc3nc4ccccc4[nH]3)O[C@H](OCC)[C@H]2CCCO)cc1	-6.4	-7.7	-2.4	1.1	-7.5	-8.5	·
CC(NC(=O)C12CC3CC(CC(C3)C1)C2)C(=O)N/N=C/C1=C(N2CCOCC2)C(=C\c2ccccc2)/CC1 (configuration not stated)	-2.5	8.7	14.8	4.3	1.3	8.6	·
Cc1cccc(-n2cc(-c3ccccc3)c3c(NN4CCOCC4)ncnc32)c1	-0.3	-4.0	74.6*	-2.6	-0.6	1.2	12.5
CC(=O)Nc1ccc(S(=O)(=O)NC(CSc2ccc(C(=O)O)cc2[N+](=O)[O-])C(=O)O)cc1 (configuration not stated)	3.0	-2.4	5.3	6.8	-7.1	-1.3	·
CC1CCCC(C)N1/N=C/c1ccc(O)c(O)c1 (configuration not stated)	4.3	3.1	45.2*	13.4	5.0	2.7	10.7
Cc1cc(C)c(S(=O)(=O)Nc2ccccc2-c2ccccc2)c(C)c1	17.8	5.8	3.2	4.1	-3.9	-5.1	·
CCCCCOc1ccc(C2NC(=O)NC2=O)cc1 (configuration not stated)	1.6	-6.5	1.0	-0.6	9.2	-0.2	·
COc1ccccc1NC(=O)C1CC(C)OC1=O (configuration not stated)	2.5	-0.6	4.0	1.3	5.6	-2.0	·
CCOc1ccc(NS(=O)(=O)c2ccc(C(=O)NCC(c3ccc(OC)cc3)N3CCCC3)cc2)cc1 (configuration not stated)	1.9	-1.4	49.0*	3.1	8.1	-4.6	41.3*
COc1ccc2sc(-c3ccc(N(C)C)cc3)c(C#CC(C)(C)O)c2c1	-1.6	10.4	15.5	10.8	1.0	·	·
CNc1ccccc(-c2ccc3cc4c(cc3n2)OCO4)c1=O	-2.9	1.7	83.9*	2.4	4.2	0.8	0.4
CCOC(=O)C1=C(C)N(C[C@@H]2CC[C@@H](Cc3ccc(-c4ccccc4)cc3)O2)C(=O)NC1c1ccc(SCc2ccco2)c([N+](=O)[O-])c1 (some centres not stated)	1.0	·	56.1*	0.0	4.6	·	24.9*
Oc1ccc(Nc2nc(-c3ccccc3)nc3ccccc23)cc1	-3.1	14.4	21.4	17.2	3.0	16.2	·
O=C(COC(=O)c1ccc2[nH]c3c(c2c1)CCCC3)Nc1ccccc1	3.4	8.2	43.2*	-1.7	77.4*	2.2	41.0*
COc1ccc2sc(-c3ccc(N(C)C)cc3)c(C#Cc3cncn3C)c2c1	12.1	·	41.9*	18.5	5.8	·	38.3*
CCn1c2ccccc2c2cc(NC(=O)c3ccc(Br)o3)ccc21	0.5	10.5	42.4*	2.6	7.5	-1.1	17.5
COC(=O)[C@H](C)NC(=O)Nc1ccc(S(N)(=O)=O)cc1	6.8	-1.5	5.0	-0.7	3.3	-1.8	·
Cc1cc(/C=C(\C#N)C(=O)OCC(=O)NC(=O)NC(C)(C)C)c(C)n1CCC(C)C	2.1	-0.9	1.8	-7.6	-0.2	-3.9	·
O=C(CC1Nc2cccc3cccc(c23)NC1=O)Nc1ccc(F)cc1 (configuration not stated)	6.5	18.1	59.6*	7.3	6.0	0.9	6.9
CC(C)C[C@H]1CNC(=S)N1CC1CCN(CCCCc2ccccc2)CC1	3.8	·	·	0.8	-1.7	·	·
NS(=O)(=O)c1ccc(CNC(=O)c2ccc3c(c2)OCO3)cc1	-3.2	·	-1.8	-1.4	3.9	·	·

Screens (PubChem)
